From PubChem BioAssay (Tox21)
Where “and” joins values, the source holds several entries; their conditions need not be identical. Identical values can stand only once. Inconclusive results are not listed. Where a structure was tested more than once in an assay, its records may differ in their call. Calls of active or inactive are those of the source. Unless noted, calls come from the whole dose curve; as a rule, active = well fitted curve in the direction sought with a large enough effect in the repeat runs; inconclusive = weak or mixed curves; inactive = no such curve, though single readings can be large; an effect the other way counts as inactive or inconclusive.

Key:
[1] = target: Aryl hydrocarbon receptor (Homo sapiens) (UniProt P35869); assay: qHTS assay to identify small molecule that activate the aryl hydrocarbon receptor (AhR) signaling pathway (AID 743085); note: nearly all actives have a fitted effect of over 15% in size; note: potency is the fitted concentration of half-maximal effect;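 for activation: HG2L7.5c1 human HepG2 liver cells with stably integrated DRE-driven firefly reporter; series mostly up to about 70 µM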
Aryl hydrocarbon receptor (Homo sapiens), sequence (P35869 whole entry, looked up): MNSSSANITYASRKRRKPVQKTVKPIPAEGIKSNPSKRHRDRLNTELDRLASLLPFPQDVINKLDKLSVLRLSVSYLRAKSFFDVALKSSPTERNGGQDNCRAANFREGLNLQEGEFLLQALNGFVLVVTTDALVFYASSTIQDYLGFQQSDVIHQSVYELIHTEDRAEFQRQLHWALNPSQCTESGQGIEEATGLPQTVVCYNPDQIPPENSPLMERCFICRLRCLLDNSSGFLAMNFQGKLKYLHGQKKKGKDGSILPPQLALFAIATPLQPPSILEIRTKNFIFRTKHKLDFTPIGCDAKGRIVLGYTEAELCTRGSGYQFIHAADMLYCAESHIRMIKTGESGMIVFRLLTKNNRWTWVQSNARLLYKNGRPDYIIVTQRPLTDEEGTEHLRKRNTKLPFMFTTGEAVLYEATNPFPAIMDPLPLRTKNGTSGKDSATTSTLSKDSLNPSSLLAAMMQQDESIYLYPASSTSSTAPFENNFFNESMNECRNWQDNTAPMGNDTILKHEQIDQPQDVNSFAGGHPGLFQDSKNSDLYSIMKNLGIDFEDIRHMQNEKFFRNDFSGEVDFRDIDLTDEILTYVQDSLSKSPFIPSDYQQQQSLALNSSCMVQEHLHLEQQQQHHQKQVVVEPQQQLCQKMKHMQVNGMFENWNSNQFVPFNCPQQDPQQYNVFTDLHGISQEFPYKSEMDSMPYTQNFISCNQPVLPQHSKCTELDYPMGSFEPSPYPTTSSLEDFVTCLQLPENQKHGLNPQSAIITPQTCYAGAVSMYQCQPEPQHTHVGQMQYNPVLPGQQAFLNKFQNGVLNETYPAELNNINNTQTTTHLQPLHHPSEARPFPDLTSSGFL
Outline: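 Stably transfected human liver carcinoma cells (HG2L7.5c1; 20 DRE-firefly luciferase) were incubated 5 h, dosed, and kept 24 h at 37C. Agonism was scored from increased luciferase luminescence.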

[2] = qHTS assay to identify small molecule that activate the aryl hydrocarbon receptor (AhR) signaling pathway - cell viability counter screen (AID 743086); note: nearly all actives have a fitted effect of over 45% in size; note: potency is the fitted concentration of half-maximal effect
Outline: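 HepG2-AhR-luc (HG2L7.5c1) cells, 4000/well, were preincubated 5 h at 37C, exposed to compound in qHTS format for 24 hr at 37C, then given CellTiter-Fluor for 30 min; viability was read as fluorescence in the reporter wells.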

[3] = qHTS assay to identify small molecule antagonists of the peroxisome proliferator-activated receptor gamma (PPARg) signaling pathway - cell viability counter screen (AID 743194); note: nearly all actives have a fitted effect of over 55% in size; note: potency is the fitted concentration of half-maximal effect
Outline: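 PPARg-UAS-bla HEK293H cells were plated, rested 5 h at 37 C, then treated with compounds plus rosiglitazone (50 nM final) for 17 h at 37 C; viability was then read by CellTiter-Glo luminescence after 30 min at room temperature.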

[4] = qHTS assay for small molecule agonists of the antioxidant response element (ARE) signaling pathway - cell viability counter screen (AID 743203; calls by dose curve; note: nearly all actives have a fitted effect of over 55% in size; note: potency is the fitted concentration of half-maximal effect)
Outline: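 Viability counter screen: stably transfected ARE-bla HepG2 line, 16 hrs compound exposure at 37C/5% CO2, ATP-based CellTiter-Glo luminescence measured in the reporter wells.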

[5] = qHTS assay to identify small molecule agonists of the peroxisome proliferator-activated receptor delta (PPARd) signaling pathway - cell viability counter screen (AID 743211); note: nearly all actives have a fitted effect of over 55% in size; note: potency is the fitted concentration of half-maximal effect
Outline: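 In the same wells used for beta-lactamase reporter measurement, cytotoxicity is scored by CellTiter-Glo. HEK293H PPARd-bla cells receive compound for 17 h at 37C following a 5 h settling period.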

[6] = qHTS assay to identify small molecule antagonists of the peroxisome proliferator-activated receptor delta (PPARd) signaling pathway - cell viability counter screen (AID 743213); note: nearly all actives have a fitted effect of over 50% in size; note: potency is the fitted concentration of half-maximal effect
Outline: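 HEK293H PPARd UAS-bla cells, 5 h pre-incubation, compound + L165041 300 nM final, 17 h 37 C; B/G FRET substrate 2 h RT; then CellTiter-Glo 30 min RT, luminescence.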

[7] = qHTS assay to identify small molecule agonists of the farnesoid-X-receptor (FXR) signaling pathway - cell viability counter screen (AID 743218); note: nearly all actives have a fitted effect of over 45% in size; note: potency is the fitted concentration of half-maximal effect
Outline: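 Viability of FXR-bla HEK 293T cells is measured by ATP-based CellTiter-Glo luminescence following 16 h compound treatment at 37 C and a prior 2 h room-temperature beta-lactamase substrate step.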

[8] = qHTS assay to identify small molecule antagonists of the farnesoid-X-receptor (FXR) signaling pathway - cell viability counter screen (AID 743221; active = well fitted cell-killing curve with a large enough effect in the repeat runs, not every such curve was filed as active; note: nearly all actives have a fitted effect of over 50% in size; note: potency is the fitted concentration of half-maximal effect)
Outline: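 Here viability was scored by luminescence after CellTiter-Glo addition to wells already read for beta-lactamase. Prior treatment: compound plus CDCA (50 uM final), 16 h, 37 C, HEK 293T FXR-bla cells.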

[9] = target: Peroxisome proliferator-activated receptor gamma (Homo sapiens) (UniProt P37231); assay: qHTS assay to identify small molecule agonists of the peroxisome proliferator-activated receptor gamma (PPARg) signaling pathway (AID 743094; active = well fitted activation curve with a large enough effect in the signal ratio in the repeat runs, not every such curve was filed as active; the % refers to the signal ratio; note: potency is the fitted concentration of half-maximal effect)
Peroxisome proliferator-activated receptor gamma (Homo sapiens), sequence (P37231 whole entry, looked up): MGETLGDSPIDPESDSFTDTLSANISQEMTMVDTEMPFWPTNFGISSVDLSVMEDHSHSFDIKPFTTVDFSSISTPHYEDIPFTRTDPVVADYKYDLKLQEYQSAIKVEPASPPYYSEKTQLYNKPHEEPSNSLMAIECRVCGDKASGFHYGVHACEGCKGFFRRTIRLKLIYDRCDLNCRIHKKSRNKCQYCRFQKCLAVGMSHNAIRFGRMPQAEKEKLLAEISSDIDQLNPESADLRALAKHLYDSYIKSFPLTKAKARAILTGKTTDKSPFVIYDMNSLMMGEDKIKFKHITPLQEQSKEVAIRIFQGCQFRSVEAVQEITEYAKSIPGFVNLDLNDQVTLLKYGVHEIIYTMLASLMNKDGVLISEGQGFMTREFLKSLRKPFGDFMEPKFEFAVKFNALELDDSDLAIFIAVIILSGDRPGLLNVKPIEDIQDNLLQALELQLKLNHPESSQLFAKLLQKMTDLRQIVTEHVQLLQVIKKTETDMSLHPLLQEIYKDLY
Outline: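 Reporter activation was scored by fluorescence of cleaved LiveBLAzer B/G substrate (1 h, room temperature) in PPARg-bla HEK293H cells previously treated 17 h at 37C with DMSO-dissolved compounds.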

[10] = qHTS assay for small molecule activators of the heat shock response signaling pathway (AID 743210; active = well fitted activation curve with a large enough effect in the signal ratio in the repeat runs, with a control signal flat, not every such curve was filed as active; the % refers to the signal ratio;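 note: HeLa cells with beta-lactamase reporter driven by heat shock elements; series mostly up to about 63 µM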)
Outline: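 Activation of heat shock element-controlled beta-lactamase expression is measured in HeLa cells by LiveBLAzer FRET fluorescence, with compound exposure lasting 5 h at 37 C and substrate loading 2.5 h at room temperature.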

[11] = target: Peroxisome proliferator-activated receptor delta (Homo sapiens) (UniProt Q03181); assay: qHTS assay to identify small molecule agonists of the peroxisome proliferator-activated receptor delta (PPARd) signaling pathway (AID 743212; calls by dose curve)
Peroxisome proliferator-activated receptor delta (Homo sapiens), sequence (Q03181 whole entry, looked up): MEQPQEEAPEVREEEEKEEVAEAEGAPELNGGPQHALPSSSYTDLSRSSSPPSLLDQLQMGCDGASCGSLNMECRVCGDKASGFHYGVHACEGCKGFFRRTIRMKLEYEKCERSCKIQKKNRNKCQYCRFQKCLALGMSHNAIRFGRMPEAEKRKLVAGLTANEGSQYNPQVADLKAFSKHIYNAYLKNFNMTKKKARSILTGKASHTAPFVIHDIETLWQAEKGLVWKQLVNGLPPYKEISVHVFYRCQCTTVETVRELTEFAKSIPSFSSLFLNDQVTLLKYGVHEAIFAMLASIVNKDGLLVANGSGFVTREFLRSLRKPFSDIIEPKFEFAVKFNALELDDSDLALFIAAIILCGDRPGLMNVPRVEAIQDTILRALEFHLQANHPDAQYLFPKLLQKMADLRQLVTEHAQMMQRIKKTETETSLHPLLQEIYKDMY
Outline: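 Cells expressing a UAS-driven beta-lactamase reporter (PPARd-bla HEK293H) were given test compounds after a 5 h settle and kept at 37 C. Reporter activity was then measured as FRET fluorescence using LiveBLAzer B/G substrate.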

[12] = target: Bile acid receptor (Homo sapiens) (UniProt Q96RI1); assay: qHTS assay to identify small molecule agonists of the farnesoid-X-receptor (FXR) signaling pathway (AID 743220; active = well fitted activation curve with a large enough effect in the signal ratio in the repeat runs, not every such curve was filed as active; the % refers to the signal ratio)
Bile acid receptor (Homo sapiens), sequence (Q96RI1 whole entry, looked up): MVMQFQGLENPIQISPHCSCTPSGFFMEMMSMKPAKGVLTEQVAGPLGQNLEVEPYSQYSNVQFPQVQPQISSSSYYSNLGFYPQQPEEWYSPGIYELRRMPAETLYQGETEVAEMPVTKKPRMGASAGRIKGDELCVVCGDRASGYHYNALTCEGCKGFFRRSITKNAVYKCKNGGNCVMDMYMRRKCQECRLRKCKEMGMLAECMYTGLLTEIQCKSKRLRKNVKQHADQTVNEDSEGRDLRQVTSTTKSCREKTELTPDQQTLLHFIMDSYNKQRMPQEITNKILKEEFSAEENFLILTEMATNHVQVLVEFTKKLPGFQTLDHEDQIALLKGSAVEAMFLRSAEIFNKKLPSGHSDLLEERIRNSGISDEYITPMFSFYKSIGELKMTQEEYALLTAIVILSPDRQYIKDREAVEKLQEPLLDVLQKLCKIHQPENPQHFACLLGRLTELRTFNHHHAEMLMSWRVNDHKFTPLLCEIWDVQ
Outline: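 FXR-UAS-bla HEK 293T cells carrying a UAS-driven beta-lactamase reporter were plated for 5 h at 37C/5% CO2, then exposed to DMSO-dissolved Tox21 10K compounds for 16 h at 37C. A LiveBLAzer B/G FRET substrate was loaded for 2 h at room temperature before fluorescence reading.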

[13] = target: Vitamin D3 receptor (Homo sapiens) (UniProt P11473); assay: qHTS assay to identify small molecule agonists of the vitamin D receptor (VDR) signaling pathway (AID 743222; calls by dose curve)
Vitamin D3 receptor (Homo sapiens), sequence (P11473 whole entry, looked up): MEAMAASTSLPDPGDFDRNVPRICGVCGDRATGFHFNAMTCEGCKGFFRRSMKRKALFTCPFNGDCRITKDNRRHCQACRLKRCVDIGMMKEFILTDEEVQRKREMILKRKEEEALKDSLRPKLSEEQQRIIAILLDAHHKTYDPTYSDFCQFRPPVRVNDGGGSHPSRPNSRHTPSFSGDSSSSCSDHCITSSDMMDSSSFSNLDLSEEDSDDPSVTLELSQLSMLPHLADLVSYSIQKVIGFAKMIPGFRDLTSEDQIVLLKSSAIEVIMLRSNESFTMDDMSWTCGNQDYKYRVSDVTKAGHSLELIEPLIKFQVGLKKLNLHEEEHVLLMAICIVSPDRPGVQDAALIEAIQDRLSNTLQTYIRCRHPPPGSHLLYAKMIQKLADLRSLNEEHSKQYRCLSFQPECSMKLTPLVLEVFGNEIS
Outline: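 Fluorescence from cleaved LiveBLAzer B/G FRET substrate served as readout. VDR-bla cells had been treated 16 h at 37C with test compounds in DMSO, following a 4 h settling period, and substrate was loaded for 2 h at RT.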

[14] = qHTS assay to identify aromatase inhibitors - cell viability counter screen (AID 743084);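 note: cells stimulated with testosterone during compound exposure; nearly all actives have a fitted effect of over 55% in size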; note: potency is the fitted concentration of half-maximal effect
[15] = qHTS assay for small molecule activators of the heat shock response signaling pathway - cell viability counter screen (AID 743209); note: nearly all actives have a fitted effect of over 50% in size; note: potency is the fitted concentration of half-maximal effect
Outline: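 Viability of HSE-bla HeLa cells is measured with CellTiter-Glo in the wells already used for the reporter read. Compound exposure lasts 5 h at 37 C, and luminescence is read after 30 min at room temperature.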

[16] = qHTS assay for small molecule agonists of the antioxidant response element (ARE) signaling pathway (AID 743202; active = well fitted activation curve with a large enough effect in the signal ratio in the repeat runs, not every such curve was filed as active; the % refers to the signal ratio; note: potency is the fitted concentration of half-maximal effect)
Outline: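 Steps: seed ARE-bla HepG2 cells (2,000/well); incubate 5 h at 37 C; add compounds by pin tool; incubate 16 h at 37 C; add FRET substrate; read fluorescence after 2 h at RT.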

[17] = target: Peroxisome proliferator-activated receptor delta (Homo sapiens) (UniProt Q03181); assay: qHTS assay to identify small molecule antagonists of the peroxisome proliferator-activated receptor delta (PPARd) signaling pathway (AID 743215; active = well fitted inhibition curve with a large enough effect in the signal ratio in the repeat runs, not every such curve was filed as active; the % refers to the signal ratio;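 note: cells stimulated with agonist L165041 at 300 nM final during compound exposure; series mostly up to about 62 µM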)
Outline: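 Plated HEK293H PPARd-bla cells rested 5 h at 37 C and 5% CO2. Compound, then agonist L165041 at 300 nM final, was added; 17 h at 37 C followed. Substrate loading, 2 h room temperature, fluorescence measured.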

[18] = target: Vitamin D3 receptor (Homo sapiens) (UniProt P11473); assay: qHTS assay to identify small molecule antagonists of the vitamin D receptor (VDR) signaling pathway (AID 743223; active = well fitted inhibition curve with a large enough effect in the signal ratio in the repeat runs, not every such curve was filed as active; the % refers to the signal ratio)
Outline: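 Inhibition of agonist-driven VDR signalling is scored in VDR-bla cells: 3 nM final 1alpha,25-dihydroxyvitamin D3 plus compound, 16 h at 37C, then beta-lactamase detection by FRET substrate fluorescence after 2 h.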

[19] = target: Peroxisome proliferator-activated receptor gamma (Homo sapiens) (UniProt P37231); assay: qHTS assay to identify small molecule antagonists of the peroxisome proliferator-activated receptor gamma (PPARg) signaling pathway (AID 743191; calls by dose curve; note: potency is the fitted concentration of half-maximal effect; nearly all actives have a fitted effect of over 30% in size)
Outline: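 GeneBLAzer PPARg UAS-bla HEK293H cells carrying a UAS-driven beta-lactamase reporter were plated at 3000 cells/well, preincubated 5 h at 37C, then given compound for 17 h at 37C; LiveBLAzer B/G FRET substrate was read after 1 h at room temperature.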

[20] = target: Bile acid receptor (Homo sapiens) (UniProt Q96RI1); assay: qHTS assay to identify small molecule antagonists of the farnesoid-X-receptor (FXR) signaling pathway (AID 743217; active = well fitted inhibition curve with a large enough effect in the signal ratio in the repeat runs, not every such curve was filed as active; the % refers to the signal ratio)
Outline: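 Screen of the Tox21 10K library in quantitative HTS format using FXR-UAS-bla HEK 293T reporter cells. Agonist chenodeoxycholic acid, 50 uM final, added with compounds; 16 h incubation at 37 °C; beta-lactamase FRET fluorescence measured.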

Measured: Potency

O=C(Nc1cccc(C(F)(F)F)c1)c1cc(Br)cc(Br)c1O
inactive: [1] | [2]
active: [3] 389 nM | [4] 10.9 µM | [5] 6.16 µM | [6] 6.92 µM | [7] 4.36 µM | [8] 11 µM

COc1cc(-c2nc(NC(=O)c3cc4cc(C)cc(C)c4n3CC(=O)O)sc2CCC2CCCCC2)c(OC)cc1Cl
inactive: [1] | [2]
active: [9] 35.7 µM | [3] 8960 nM | [4] 14.1 µM | [5] 10 µM | [6] 20.1 µM | [7] 12.7 µM | [8] 14.2 µM

CCCCCCOC(=O)c1ccc(O)cc1
38.9 µM (active) and inactive: [5]
not listed: [6] | [14] | [15] | [16] | [17] | [18] | [19] | [20]
inactive: all other assays above

CC(C)(C)CC(C)(C)c1ccc(O)c(Cc2ccc(Cl)cc2Cl)c1
inactive: [14] | [2]
active: [4] 13.3 µM | [5] 26.6 µM | [6] 26.6 µM | [8] 33.5 µM

O=c1c(-c2ccccc2)c1-c1ccccc1
active: [7] 9.44 µM | [8] 13.3 µM
inactive: [1] | [2] | [4] | [15] | [12]

O=C1c2ccccc2Cc2ccccc21
not listed: [12] | [14] | [19] | [20]
inactive: all other assays above

COc1c(C)c2c(c(O)c1C/C=C(\C)CCC(=O)O)C(=O)OC2
active: [19] 0.473 µM
inactive: [1] | [2] | [3] | [15] | [10] | [12] | [13]

N=C1N=C(N)c2ccccc21
inactive: [3] | [6] | [7] | [8] | [13] | [18]
active: [14] 61.1 µM | [16] 19.3 µM | [4] 54.5 µM | [15] 49 µM

Cc1cc2c(cc1C(F)(F)F)N(C(=O)Nc1ccc(Oc3cccnc3C)nc1)CC2
inactive: [1] | [2] | [9] | [3] | [15] | [11] | [12] | [8] | [13]
active: [4] 34.9 µM | [5] 44.3 µM | [6] 19.8 µM | [7] 35.2 µM

Fc1ccc([C@@H]2CCNC[C@H]2COc2ccc3c(c2)OCO3)cc1
inactive: [1] | [3] | [15] | [10] | [11] | [20] | [12]
active: [2] 26.6 µM | [4] 29.8 µM

CCCCCCCCS(=O)C(C)Cc1ccc2c(c1)OCO2 (centres undefined)
active: [1] 27.8 µM | [19] 56 µM | [16] 19.7 µM
inactive: [2] | [3] | [12]

Oc1ccc(Cl)cc1Sc1cc(Cl)ccc1O
inactive: [1] | [2] | [9] | [12] | [13] | [18]
active: [19] 13.3 µM | [3] 4.89 µM and 5.96 µM | [4] 61 µM and 29.8 µM | [15] 38.8 µM | [5] 19.5 µM and 26.6 µM | [6] 24.5 µM | [7] 34.6 µM and 29.8 µM | [8] 48.9 µM

O=CC=C(c1ccccc1)c1ccccc1
active: [16] 43.6 µM
inactive: [1] | [2] | [4] | [11] | [20]
